Measured values taken from PubChem BioAssay (NCATS).
Records with an inconclusive call do not appear. Active and inactive are the calls of the source. Unless noted, calls follow the shape of the dose curve; as a rule, active = well fitted curve in either direction with a large enough effect (not every such curve was filed as active); inconclusive = small, poorly fitted or top-dose-only effect, or another doubt; inactive = flat fitted curve, though single readings scatter. Residues, ends and D or L forms follow the SMILES beside them.

biological target: Glucocorticoid receptor (Homo sapiens) (UniProt P04150); assay: GR-EFC Redistribution (AID 451; calls by dose curve; also: potency is read from the fitted curve at half-maximal effect); conditions: CHO-K1 GR-EFC translocation, beta-gal luminescence, 2 h
How it was run: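 CHO-K1 cells stably expressing nuclear-localized β-gal enzyme acceptor and GR fused C-terminally to the enzyme donor fragment; ligand-driven nuclear translocation restores β-gal by complementation. Compounds titrated up to 46 uM final, 2 h at 37 °C; luminescence read.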

Glucocorticoid receptor (Homo sapiens), sequence (P04150 whole entry, looked up, the tested form may be a part): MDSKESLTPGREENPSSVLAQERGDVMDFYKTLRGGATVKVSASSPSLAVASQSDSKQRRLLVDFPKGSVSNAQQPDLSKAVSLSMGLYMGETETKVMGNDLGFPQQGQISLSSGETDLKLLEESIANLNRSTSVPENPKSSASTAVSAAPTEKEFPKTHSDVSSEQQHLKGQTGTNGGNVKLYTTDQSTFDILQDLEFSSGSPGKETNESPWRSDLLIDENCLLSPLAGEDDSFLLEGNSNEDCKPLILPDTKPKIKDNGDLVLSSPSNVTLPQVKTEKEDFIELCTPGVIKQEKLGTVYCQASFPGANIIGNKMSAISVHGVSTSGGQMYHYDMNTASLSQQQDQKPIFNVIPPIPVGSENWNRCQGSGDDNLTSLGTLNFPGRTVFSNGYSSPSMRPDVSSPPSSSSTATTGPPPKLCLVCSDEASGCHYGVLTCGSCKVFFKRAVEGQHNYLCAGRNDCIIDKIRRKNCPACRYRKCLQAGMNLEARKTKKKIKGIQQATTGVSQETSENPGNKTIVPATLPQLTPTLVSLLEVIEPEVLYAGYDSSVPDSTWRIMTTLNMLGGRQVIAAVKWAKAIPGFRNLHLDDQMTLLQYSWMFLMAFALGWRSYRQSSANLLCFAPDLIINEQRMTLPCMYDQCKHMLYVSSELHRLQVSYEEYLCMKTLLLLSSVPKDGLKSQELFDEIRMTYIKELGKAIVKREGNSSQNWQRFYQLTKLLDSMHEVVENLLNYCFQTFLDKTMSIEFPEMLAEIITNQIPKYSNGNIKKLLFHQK

Potency, inactive:
O=C(O)c1cc(-c2ccc3cc4c(cc3c2)OCO4)nc2ccccc12 > 9.22 µM
c1cc(NNc2cccc(-c3nn[nH]n3)c2)cc(-c2nn[nH]n2)c1 > 9.22 µM
O=C(O)c1ccc(OCc2ccccc2)c(Cl)c1 > 9.22 µM
Oc1ccc(Cl)cc1C=Nc1cnc2ccccc2c1 > 9.22 µM
N[C@H]1[C@@H](C(=O)O)[C@H]2C=C[C@H]1C2 > 9.22 µM
Cc1ccc(S(=O)(=O)Oc2cc(N)c3c(n2)CCC3)cc1 > 9.22 µM
CN(C)CCCNc1ncnc2nc[nH]c12 > 9.22 µM
CCc1c(O)c2c(c(O)c1C(C)=O)C(=O)c1c(cc(O)c(C(=O)O)c1C(=O)O)C2=O > 9.22 µM
CC1(C)[C@@H]2CC[C@]1(C)[C@@H](OC(=O)/C=C\c1ccccc1)C2 > 9.22 µM
CCCCN(c1ccccc1)c1ncnc2c1cnn2C > 9.22 µM
C[C@H](Br)C(=O)c1ccc2cc(Br)c3ccccc3c2c1 > 9.22 µM
NCC(=O)NC1(C(=O)O)CCCC1 (HELM PEPTIDE1{G.[O=C(O)C1(N[*:1])CCCC1]}$$$$V2.0) > 9.22 µM
COc1ccc([C@H](O)c2ccccn2)cc1 > 9.22 µM
Cn1c(=O)c2c(ncn2CN2CCN(Cn3cnc4c3c(=O)n(C)c(=O)n4C)CC2)n(C)c1=O > 9.22 µM
CSc1ncnc2c1ncn2[C@@H]1O[C@@H](CO)[C@H](O)O[C@@H]1O > 9.22 µM
CC(C)[C@@H](C)/C=C\[C@@H](C)[C@@H]1CC[C@H]2C3=CC=C4C[C@@H](O)CC[C@]4(C)[C@H]3CC[C@]21C > 9.22 µM
Nc1nc(N)c2[nH]cnc2n1 (tested in a mixture with another compound) > 9.22 µM
[O-][N+]1(CC[N+]2([O-])CCCCC2)CCCCC1 > 9.22 µM
C[N+](C)(N)Cc1csc(-c2ccc(Cl)cc2)n1 > 9.22 µM
O=C(O)c1nn(-c2ccc(Cl)cc2)c2c1C(=O)c1ccccc1C2=O > 9.22 µM
O=C(O)[C@@H]1[C@@H](C(=O)Nc2ccccc2)[C@@H]2C=C[C@@H]1O2 > 9.22 µM
Nc1ccc(N=Nc2c(S(=O)(=O)O)cc3ccccc3c2S(=O)(=O)O)cc1 > 9.22 µM
NC[C@H]1O[C@H](n2cnc3c(N)ncnc32)C[C@@H]1O > 9.22 µM
O=C(O)C(Cc1ccccc1-c1ccccc1)C(=O)O > 9.22 µM
O=P(O)(O)O[C@@H]1O[C@H](CO)[C@@H](O)[C@H](O)[C@@H]1O > 9.22 µM
O=C(O)[C@@H]1[C@@H](C(=O)NCc2cccnc2)[C@@H]2C=C[C@@H]1O2 > 9.22 µM
N=C(N)SCc1cccc(-c2nc3ccccc3c(=O)o2)c1 > 9.22 µM
O=c1cc(CF)[nH]c(=S)[nH]1 > 9.22 µM
Cc1cc2sc(C)[n+](CCCOS(=O)(=O)O)c2cc1C > 9.22 µM
C/C(=C\c1ccc(Cl)cc1)C(C)(C)C(=O)O > 9.22 µM
Cc1cc(=O)oc2c(OS(C)(=O)=O)c(OS(C)(=O)=O)ccc12 > 9.22 µM
[O-][N+](CCO)(CCO)c1ncnc2nc[nH]c12 > 9.22 µM
O=C(O)[C@@H]1Cc2c([nH]c3ccccc23)[C@@H](CCCCO)N1 > 9.22 µM
c1ccc(CCNc2ccccn2)nc1 > 9.22 µM
NC(N)=N/N=C\c1ccc(C2CCNCC2)cc1 > 9.22 µM
Cc1ccc(S(=O)(=O)NC(=O)OC23COCN2COC3)cc1 > 9.22 µM
N[C@@H](CSCc1ccccc1)C(=O)O > 9.22 µM
O=S(=O)(O)[C@@H](CO)c1ccccc1 (tested in a mixture with another compound) > 9.22 µM
CCN(CC)C[C@@H](O)c1ccc2ccc3ccccc3c2c1 > 9.22 µM
COc1cc(N=C(N)N=C(N)N)c2ncccc2c1 > 9.22 µM

biological target: Mitogen-activated protein kinase 10 (Mus musculus) (UniProt Q61831); assay: JNK3 AlphaScreen Assay (AID 530); conditions: JNK3 lysate, c-Jun phosphorylation; series mostly up to 11.4 µM;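 also: kinase came from lysate of stimulated human HepG2 cells; signal reports phosphorylation of biotinylated GST-cJun 1-79 at Ser73 with 10 µM ATP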
How it was run: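 Biotinylated GST-cJun(1-79) served as substrate for JNK3 in HepG2 lysates stimulated with IL-1beta and TNF-alpha. ATP was 10 uM final, pH 7.6. Ser73 phosphorylation was quantified by AlphaScreen (680 nm excitation).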

Potency, inactive:
O=C(O)c1cc(-c2ccc3cc4c(cc3c2)OCO4)nc2ccccc12
c1cc(NNc2cccc(-c3nn[nH]n3)c2)cc(-c2nn[nH]n2)c1
O=C(O)c1ccc(OCc2ccccc2)c(Cl)c1
Oc1ccc(Cl)cc1C=Nc1cnc2ccccc2c1
N[C@H]1[C@@H](C(=O)O)[C@H]2C=C[C@H]1C2
Cc1ccc(S(=O)(=O)Oc2cc(N)c3c(n2)CCC3)cc1
CN(C)CCCNc1ncnc2nc[nH]c12
CCc1c(O)c2c(c(O)c1C(C)=O)C(=O)c1c(cc(O)c(C(=O)O)c1C(=O)O)C2=O
CC1(C)[C@@H]2CC[C@]1(C)[C@@H](OC(=O)/C=C\c1ccccc1)C2
CCCCN(c1ccccc1)c1ncnc2c1cnn2C
C[C@H](Br)C(=O)c1ccc2cc(Br)c3ccccc3c2c1
NCC(=O)NC1(C(=O)O)CCCC1 (HELM PEPTIDE1{G.[O=C(O)C1(N[*:1])CCCC1]}$$$$V2.0)
COc1ccc([C@H](O)c2ccccn2)cc1
Cn1c(=O)c2c(ncn2CN2CCN(Cn3cnc4c3c(=O)n(C)c(=O)n4C)CC2)n(C)c1=O
CSc1ncnc2c1ncn2[C@@H]1O[C@@H](CO)[C@H](O)O[C@@H]1O
CC(C)[C@@H](C)/C=C\[C@@H](C)[C@@H]1CC[C@H]2C3=CC=C4C[C@@H](O)CC[C@]4(C)[C@H]3CC[C@]21C
Nc1nc(N)c2[nH]cnc2n1 (tested in a mixture with another compound)
[O-][N+]1(CC[N+]2([O-])CCCCC2)CCCCC1
C[N+](C)(N)Cc1csc(-c2ccc(Cl)cc2)n1
O=C(O)c1nn(-c2ccc(Cl)cc2)c2c1C(=O)c1ccccc1C2=O
O=C(O)[C@@H]1[C@@H](C(=O)Nc2ccccc2)[C@@H]2C=C[C@@H]1O2
Nc1ccc(N=Nc2c(S(=O)(=O)O)cc3ccccc3c2S(=O)(=O)O)cc1
NC[C@H]1O[C@H](n2cnc3c(N)ncnc32)C[C@@H]1O
O=C(O)C(Cc1ccccc1-c1ccccc1)C(=O)O
O=P(O)(O)O[C@@H]1O[C@H](CO)[C@@H](O)[C@H](O)[C@@H]1O
O=C(O)[C@@H]1[C@@H](C(=O)NCc2cccnc2)[C@@H]2C=C[C@@H]1O2
N=C(N)SCc1cccc(-c2nc3ccccc3c(=O)o2)c1
O=c1cc(CF)[nH]c(=S)[nH]1
Cc1cc2sc(C)[n+](CCCOS(=O)(=O)O)c2cc1C
C/C(=C\c1ccc(Cl)cc1)C(C)(C)C(=O)O
Cc1cc(=O)oc2c(OS(C)(=O)=O)c(OS(C)(=O)=O)ccc12
[O-][N+](CCO)(CCO)c1ncnc2nc[nH]c12
O=C(O)[C@@H]1Cc2c([nH]c3ccccc23)[C@@H](CCCCO)N1
c1ccc(CCNc2ccccn2)nc1
NC(N)=N/N=C\c1ccc(C2CCNCC2)cc1
Cc1ccc(S(=O)(=O)NC(=O)OC23COCN2COC3)cc1
N[C@@H](CSCc1ccccc1)C(=O)O
O=S(=O)(O)[C@@H](CO)c1ccccc1 (tested in a mixture with another compound)
CCN(CC)C[C@@H](O)c1ccc2ccc3ccccc3c2c1
COc1cc(N=C(N)N=C(N)N)c2ncccc2c1
